Source: PubChem
The list is not random: actives were taken first. Their share in the collection is about 1.4%.
AMA1-RON2 inh: disrupts binding of P. falciparum AMA1 to RON2. AlphaScreen AMA1-biotinylated RON2 peptide binding. Potency, µM (titrated, usually from 58.2 µM), for inactives: top-dose activity change, negative = inhibition, most hits filed as inhibitors. 360,000 compounds, 0.2% hits;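 further: 0% = vehicle wells and -100% = peptide control; nearly all actives have a fitted effect of over 45% in size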
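AMA1 (3D7) with his tag at 25 nM final met compounds first, then biotinylated RON2 peptide at 25 nM; detection used donor plus acceptor beads, 10 µg/mL apiece, read by AlphaScreen after 30 min at room temperature.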
AmpC detergent: inhibitors of E. coli AmpC beta-lactamase with detergent; P00811; AmpC hydrolysis of nitrocefin, absorbance 480 nm, 0.01% Triton; Potency, µM (series often up to 114 µM), inactives show at the highest dose activity change, negative = inhibition, actives largely listed as inhibitors; 370,000 compounds, 0.041% hits;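 further: 0% = no-compound wells and -100% = no-enzyme wells; nearly all actives have a fitted effect of over 25% in size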
Target sequence (P00811 whole entry, looked up): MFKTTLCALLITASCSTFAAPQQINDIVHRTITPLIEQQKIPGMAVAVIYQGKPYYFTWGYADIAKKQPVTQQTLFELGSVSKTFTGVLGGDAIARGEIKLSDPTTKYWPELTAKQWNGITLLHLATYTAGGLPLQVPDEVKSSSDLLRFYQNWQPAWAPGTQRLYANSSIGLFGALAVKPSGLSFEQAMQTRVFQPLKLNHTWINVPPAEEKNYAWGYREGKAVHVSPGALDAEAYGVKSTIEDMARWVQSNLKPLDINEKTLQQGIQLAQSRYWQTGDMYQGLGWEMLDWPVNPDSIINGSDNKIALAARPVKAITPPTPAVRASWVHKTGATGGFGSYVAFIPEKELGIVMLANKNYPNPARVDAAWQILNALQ
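20 mM phosphate pH 7.0 + 0.01% (detergent screen) or 0.0001% Triton X-100; 5.3 nM AmpC reagent; cpd preinc 15 min RT; nitrocefin (800 uM stock) to start; A480 q20 s × 4 min; Activity was normalised to no-enzyme and no-compound control wells.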
VACV Venus inh: inhibitors of vaccinia virus (Venus reporter); Vaccinia virus Venus reporter expression, fluorescence; AID 720580; Potency, µM (highest dose often 36.5 µM), without a hit: at the top dose activity change, negative = inhibition, actives largely listed as inhibitors; 330,000 compounds, 0.46% hits; calls by dose curve; tested in A549 cells; further: on the % scale 0 is the no-effect control and ±100 the full control effect; nearly all actives have a fitted effect of over 30% in size
VACV mCherry inh: inhibitors of vaccinia virus infection (mCherry reporter signal); 310,000 compounds, 0.63% hits; Vaccinia virus mCherry reporter infection, fluorescence; AID 720579; Potency, µM (doses to about 36.5 µM), for inactives: at the top dose activity change, negative = inhibition, usual class: inhibitors; calls by dose curve; tested in A549 cells; further: on the % scale 0 is the no-effect control and ±100 the full control effect; nearly all actives have a fitted effect of over 35% in size
AmpC no deterg: inhibitors of E. coli AmpC beta-lactamase without detergent; Potency, µM (doses to about 57.1 µM), without a hit: at the top dose activity change, negative = inhibition, usual class: inhibitors; AmpC nitrocefin hydrolysis, absorbance 480 nm, 0.0001% Triton; P00811; 330,000 compounds, 0.52% hits;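 further: plate controls were no compound for no effect and no enzyme for full effect; nearly all actives have a fitted effect of over 20% in size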
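20 mM phosphate pH 7.0 + 0.01% (detergent screen) or 0.0001% Triton X-100; 5.3 nM AmpC reagent; cpd preinc 15 min RT; nitrocefin (800 uM stock) to start; A480 q20 s × 4 min; Activity was normalised to no-enzyme and no-compound control wells.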
SARS PLpro yeast: SARS-CoV PLP inhibition in yeast. AID 485353. Potency, µM (highest dose often 32.9 µM), for the others: at the top dose activity, positive = growth rescue, actives largely listed as activators. 330,000 compounds, 0.19% hits. S. cerevisiae expressing SARS-CoV PLpro, growth rescue; calls by dose curve; further: 0% is about no effect; nearly all actives have a fitted effect of over 55% in size
An asterisk follows results filed as active; i = inactive; ? = inconclusive; nt = no result given; ! = a repeat was not active; [ ] = another dose, or the depositor's remark. Unless noted, the call rests on the fitted dose curve; in most records, active means well fitted curve in the direction sought with a large enough effect; inconclusive means small, poorly fitted or top-dose-only effect, or another doubt; inactive means no such curve, though single readings can be large; an effect the other way counts as inactive or inconclusive. Potency means the concentration at half of the fitted maximal effect.

SMILES | AMA1-RON2 inh | AmpC detergent | VACV Venus inh | VACV mCherry inh | AmpC no deterg | SARS PLpro yeast
Cc1csc(N=Nc2ccc(N(C)C)cc2)[n+]1[O-] | 14.1µM* | nt | -14.1% | i | nt | nt
CN(C)[C@@H]1C(=O)C(C(N)=O)=C(O)[C@@]2(O)C(=O)C3=C(O)c4c(O)cccc4[C@@](C)(O)C3[C@H](O)C12 (stereo partly drawn) | 1.41µM*! | ? | -3.4% | -5.9% | -33.2% | nt
Cc1[nH]c2ccccc2c1C(=O)C(C)Sc1nc2ccccc2c(=O)n1Cc1cccnc1 (stereo not drawn) | nt | nt | -14.7% | 11.5% | nt | nt
Clc1ccccc1C1CC(c2ccccc2)Nc2ncnn21 (stereo not drawn) | -2.5% | ? | 0.7% | -7.9% | 39.8µM* | 2.8%
C=CCOC(=O)C1=C(C)NC(SCC(=O)Nc2ccc(C)c(Cl)c2)=C(C#N)C1c1ccco1 (stereo not drawn) | -1.0% | ? | ? | ? | 7.94µM* | -0.4%
S=C1NC2=C(CCC/C2=C\c2ccccc2)C(c2ccccc2)N1 (stereo not drawn) | -5.9% | -12.3% | 3.2% | i | 11.2µM* | -3.4%
C#CCOCCOCCOCCNc1nc(N2CCN(C(=O)CCCCCCCCCCNC(=O)Cn3cc(C[C@@H](C)O)nn3)CC2)nc(N2CCN(C(=O)CCCCCCCCCCNC(=O)[C@H](CCCN=C(N)N)n3cc(C[C@@H](C)CC)nn3)CC2)n1 | ? | ? | 11.2µM* | -21.2% | 201.3% | 3.2%
COc1cccc(C(Nc2ccccc2)c2ccc3ccc(C)nc3c2O)c1 (stereo not drawn) | 37.5% | nt | ? | 7.08µM* | nt | nt
Cc1cccc(N(Cc2cc(=O)[nH]c3ccccc23)C(=O)CCl)c1 | -6.8% | 0.3% | 12.6µM* | ? | -6.5% | 1.2%
CCC(CO)Oc1cc(NCc2ccccc2)c2ncn(C(C)C)c2c1 (stereo not drawn) | -1.9% | nt | -16.1% | ? | 125.4% | 7.6%
CC(C)Cc1ccc(C(C)C(=O)Nc2ccccc2O)cc1 (stereo not drawn) | -0.3% | -4.6% | -24.7% | ? | 3.98µM* | -3.8%
COC(=O)C1CCCCN1Cc1nc(N(C)C)c2ccccc2n1 (stereo not drawn) | nt | nt | -11.4% | -8.3% | nt | nt
N#CCC(=O)Nc1ncc(Cc2ccccc2Cl)s1 | 106.8% | -8.3% | nt | nt | 17.8µM* | -2.0%
C[C@H]1C[C@@H](C)C(=O)[C@@H]([C@H](O)CC2CC(=O)NC(=O)C2)C1 | 4.1% | 3.8% | 0.316µM* | 0.316µM* | -7.7% | -7.0%
CC(C)C[C@@H](CO)N(Cc1ccccc1)S(=O)(=O)N(Cc1ccccc1)[C@@H](CO)CC(C)C | 4.1% | 3.5% | 22.4µM* | ? | -3.8% | 1.5%
CC1CCc2nn(CC(=O)NCCN3CCOCC3)cc2C1 (stereo not drawn) | -0.6% | -0.2% | 5.3% | -3.1% | 11.2µM* | 2.4%
Cc1ccc(CSCc2nc3ccccc3[nH]2)cc1 | -16.3% | -11.8% | -19.7% | -15.9% | -31.8% | -2.0%
Oc1ccc(/C=N/N=C(c2ccccc2)c2ccccc2)c(O)c1O | 6.6% | 0.2% | -6.0% | ? | -43.2% | -3.9%
CCOC(=O)c1oc2ccccc2c1NC(=O)c1ccc(Cl)s1 | 1.9% | ? | -2.6% | i | 7.08µM* | -7.6%
CCCC/C(C)=N/NC(=O)CN(c1ccc(Br)cc1)S(=O)(=O)c1ccccc1 | -14.8% | -7.3% | -11.3% | -1.5% | -38.2% | 6.7%
CCOC(=O)c1oc2ccccc2c1NC(=O)CCl | 3.5% | -0.5% | nt | nt | -10.3% | -0.8%
Cc1cccc(NC(=O)c2nc[nH]c2C(=O)N[C@H](C)c2ccccc2)c1 | 83.5% | 1.1% | ? | 28.2µM* | 5.0% | 3.9%
CCN(C(=O)CCS(=O)(=O)c1cc2[nH]c(=O)c(=O)[nH]c2cc1C)c1ccccc1 | nt | 4.5% | -7.8% | -8.8% | nt | nt
CCOC(=O)CN1C(=O)CC(C[C@@H](O)C2C[C@@H](C)C[C@H](C)C2=O)CC1=O (stereo partly drawn) | nt | nt | -7.7%[60.7 µM] | i | nt | nt
COc1ccc(/C=C2\Cc3ccccc3C2=O)cc1OC | -2.0% | -11.8% | -18.0% | -9.5% | 68.8% | -0.6%
SMILES | AMA1-RON2 inh | AmpC detergent | VACV Venus inh | VACV mCherry inh | AmpC no deterg | SARS PLpro yeast
O=C(c1n[nH]c2c1CCCC2)N1CCC(n2c(C3CCCO3)nc3ccccc32)CC1 (stereo not drawn) | nt | nt | 0.5% | -5.4% | nt | nt
Clc1ccc(Cn2cc3c(n2)-c2cc4ccccc4n2C3)cc1 | nt | nt | -8.4% | 23.2% | nt | nt
Cc1cc(Cl)n2nc(C)c(-c3ccc(Cl)cc3)c2n1 | ? | -4.3% | 14.1µM* | ? | 16.3% | -5.4%
CN(C)CCNC(=O)c1cccc2nc3cccc(F)c3nc12 | -18.8% | nt | 3.16µM* | ? | nt | nt
CC(C)(C)c1ccc(S(=O)(=O)N[C@H]2CC[C@@H](n3cc(C(=O)N4CCCC4)nn3)CC2)cc1 | nt | nt | -22.8% | -21.8% | nt | nt
COc1cccc2c(=O)n(CC(=O)NC3CCCC3)ccc12 | 11.9% | ? | -11.8% | -8.2% | -7.6% | 8.0%
CCc1ccc(Nc2nnc(SCC(=O)Nc3sccc3C(N)=O)s2)cc1 | 13.1% | 5.5% | -23.7% | -28.5% | 15.8µM* | -20.6%
CCN1CCCc2cc(CN(CCN3CCOCC3)C(=O)Nc3ccc(C)c(C)c3)ccc21 | 11.2µM* | ? | -9.8% | -2.9% | 141.0% | 1.6%
O=C1NC(=S)NC(=O)C1=Cc1cccc2cc3ccccc3cc12 | 43.4% | 2.5% | 11.2µM* | ? | -42.8% | -5.7%
COc1cc(C=O)cc(OC)c1[N+](=O)[O-] | nt | nt | -6.8% | -8.2% | nt | nt
Cc1csc(N/N=C/c2ccccc2F)n1 | 62.1% | -15.2% | -6.8% | ? | -30.7% | nt
O=c1oc2ccccc2c2c1C1O[C@](c3ccsc3)(Cc3ccccc31)O2 | nt | -11.2%[22.9 µM] | nt | nt | 4.47µM* | 1.4%[6.58 µM]
COc1ccc(/C=C/c2nccc3ccccc23)cc1OC | nt | nt | -15.5% | -22.3% | nt | nt
CCn1nc2cc(C(=O)NCc3cc(C(F)(F)F)cc(C(F)(F)F)c3)ccc2c1OC | -5.6% | 0.1% | -18.1% | i | 55.3% | 1.7%
CCC(CO)Oc1cc(NCc2ccc(C(C)(C)C)cc2)c2ncn(C(C)C)c2c1 (stereo not drawn) | -28.9% | nt | ? | 12.6µM* | 102.4% | 3.7%
CC(C)Cc1ccc(C(C)C(=O)Nc2nccs2)cc1 (stereo not drawn) | -3.9% | 4.1% | -10.1% | -14.8% | -51.8% | -7.1%
COc1ccc(S(=O)(=O)N(C)C2CCN(C)CC2)cc1 | 0.9% | ? | 5.2% | i | 10µM* | 15.2%
COc1ccc(CN([C@H](CO)CC(C)C)S(=O)(=O)N(Cc2ccccc2)[C@H](CO)CC(C)C)cc1 | 21.4% | nt | 12.6µM* | ? | -18.7% | -1.6%
Cc1ccc(-n2nc(CO)c(C(=O)NCc3cccnc3)n2)cc1C | nt | -5.6% | -14.7% | -26.6% | nt | nt
